Our source for the Potency values is PubChem BioAssay AID434936 (National Center for Advancing Translational Sciences (NCATS), 2010).

Records with an inconclusive call do not appear. Active and inactive are the calls of the source. The call rests on the fitted dose curve; in most records, active means well fitted curve in either direction with a large enough effect; inconclusive means small, poorly fitted or top-dose-only effect; inactive means flat fitted curve, though single readings scatter.

Sequence of Neuropeptide S receptor (Homo sapiens) (Q6W5P4 whole entry, looked up): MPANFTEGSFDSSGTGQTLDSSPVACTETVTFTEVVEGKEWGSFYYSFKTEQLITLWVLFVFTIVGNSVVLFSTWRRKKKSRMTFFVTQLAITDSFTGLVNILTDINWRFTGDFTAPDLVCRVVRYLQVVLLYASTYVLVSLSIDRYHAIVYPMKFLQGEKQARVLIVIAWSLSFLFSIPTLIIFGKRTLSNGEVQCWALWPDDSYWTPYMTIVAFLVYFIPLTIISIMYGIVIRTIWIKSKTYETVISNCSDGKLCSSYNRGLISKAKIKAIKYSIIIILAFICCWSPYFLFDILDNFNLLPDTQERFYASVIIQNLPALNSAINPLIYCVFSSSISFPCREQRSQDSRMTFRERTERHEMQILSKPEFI

The test concerns the target Neuropeptide S receptor (Homo sapiens) (UniProt Q6W5P4). Description: Confirmation Concentration-Response Assay for Antagonists of the Neuropeptide S Receptor: Robust Characterization of cAMP Signal Transduction. As to conditions: CHO-NPSR cells, NPS-stimulated cAMP TR-FRET; series mostly up to 50.7 µM. From the text: NIH Chemical Genomics Center [NCGC] NIH Molecular Libraries Probe Production centers Network [MLPCN] MLPCN Grant: X01-DA026210-01 Assay Submitter (PI): Heilig, Markus Alexander NCGC Assay Overview: Neuropeptide S receptor (NPSR), previously known as GPR154, is a recently de-orphanized G protein coupled receptor. Its endogenous ligand is the 20 amino acids peptide Neuropeptide S (NPS). […] NPS and its receptor are found in various tissues. Specifically they are highly expressed in brain areas that have been implicated in modulation of arousal, stress and anxiety. Central administration of NPS in mice produces an unusual profile of activity by inducing wakefulness and arousal, while at the same time suppressing anxiety. Therefore, NPSR may represent a novel drug target for the treatment of sleep and anxiety disorders. To identify NPSR antagonists, we developed a cell-based cAMP assay. NPS can stimulate the production of cAMP in Chinese hamster ovary cells stably expressing NPS receptor. This change in intracellular cAMP level can be detected by a homogeneous LANCE cAMP assay based on the TR-FRET (time resolved fluorescence resonance energy transfer) between a europium-labeled cAMP tracer complex and a cAMP-specific antibody labeled with Alexa Fluor 647. The europium-labeled cAMP tracer complex is formed by the tight interaction between Biotin-cAMP (b-cAMP) and streptavidin labeled with Europium-W8044 chelate (Eu-SA). Light pulse at 320 nm excites the europium of the cAMP tracer and the energy emitted is transferred to the Alexa molecule bound to the cAMP antibody, generating a TR-FRET signal at 665 nm. Residual energy from the europium will produce a light at 620 nm. The native unlabeled cAMP from cell lysates competes with the europium-cAMP tracer for antibody binding and reversely reduces the emission signal of Alexa by interrupting FRET between the two labeled molecules. Both emission signals from the FRET donor (620 nm) and the acceptor (665 nm) can be detected by a plate reader in the TRF mode. Expression of result in fluorescence ratio (665 nm/620 nm) helps to normalize differences due to cell density and reagent dispensing. This assay was successfully optimized to a 1536-well plate format. Select compounds from the primary screen (AID 1461) were chosen for confirmation based on potency, efficacy, SAR, and activity across other assays in PubChem and at NCGC. Other compounds are analogs of active compounds from the primary screen. This particular assay uses a high density of sampling across concentration-response space to establish more confidence estimates of potency.
NCGC Assay Protocol Summary: A Chinese hamster ovary (CHO) cell line stably expressing the NPS receptor (CHO-NPSR) was obtained from Dr. Heilig lab at NIAAA and maintained in F-12 Kaighn's media (Invitrogen, Carlsbad, CA, 21127) supplemented with 10 % FBS, 100 units/ml penicillin, 100 ug/ml streptomycin and 250 ug/ml geneticin at 37C, 5% CO2 in a humidified atmosphere. Before the assay, aliquots of cells were frozen and stored at -135C. The assay was performed in 1536-well format. Data are reported for both the ratio of the two emission wavelengths, and also for the component 'donor' channel, Em2=620. […] IC50 values were determined from concentration-response data modeled with the standard Hill equation. NPS 1536-well assay protocol: (1) Fresh or frozen CHO-NPSR cells were suspended in F-12 Kaighn's media supplemented with 10 % FBS, 100 units/ml penicillin and 100 ug/ml streptomycin. Cells were plated at 4 ul/well (1200 cells) to white, tissue culture treated 1536-well plates, and then cultured at 37C, 5 % CO2 for 16 to 30 hours. (2) Add 23 nl/well of compound in DMSO solution. The final titration for each compound was between 0.6 nM and 46 uM. […]
In general terms: TR-FRET usually uses a lanthanide donor and a delayed reading to cut background.
For `COc1cccc(C2c3c(ncn(Cc4cccs4)c3=N)Oc3ccc4ccccc4c32)c1` (stereo unspecified), the Potency was 12.2 µM (active).
Take `COc1cccc(C2c3c(ncn(CCN4CCOCC4)c3=N)Oc3ccc4ccccc4c32)c1` (stereo unspecified): the Potency is 12.2 µM (active).
Turning to `COc1ccc(-n2cnc3c(c2=N)C(c2cccc(OC)c2)c2c(ccc4ccccc24)O3)cc1` (stereo unspecified), the Potency was 6.88 µM (active).
The result for `O=C(c1ccccc1)N(C(=O)c1ccccc1)c1ncnc2c1C(c1ccccc1)c1c(ccc3ccccc13)O2` (stereo unspecified) reads 1.54 µM (active); that for `COc1cccc(C2c3c(ncn(-c4cccc(OC)c4)c3=N)Oc3ccc4ccccc4c32)c1` (stereo unspecified), 6.88 µM (active); that for `Cc1c(C(O)(c2ccccc2)c2ccccc2)[n+]2ccccc2n1C`, “inactive”.
Take `N=c1c2c(ccn1CCc1ccccc1)Oc1ccc3ccccc3c1C2c1ccccc1` (stereo unspecified): the Potency is 3.87 µM (active).
Turning to `COc1ccc(C2c3c(ncn(Cc4ccccc4)c3=N)Oc3ccc4ccccc4c32)cc1OC` (stereo unspecified), the Potency was 13.7 µM (active).
Under `COc1ccc(C2c3c(nc(CCCc4ccccc4)[nH]c3=O)Oc3ccc4ccccc4c32)cc1OC` (stereo unspecified) stands “inactive”.
The result for `COc1ccc(C2C3=C(N=CN(CCN4CCOCC4)C3N)Oc3ccccc32)cc1OC` (stereo unspecified) reads “inactive”; that for `N=c1c2c(ncn1-c1ccccc1)Oc1ccc3ccccc3c1C2c1ccc2c(c1)CCO2` (stereo unspecified), 2.18 µM (active).
Turning to `N=c1c2c(ccn1-c1ccccc1)Oc1ccc3ccccc3c1C2c1ccccc1` (stereo unspecified), the Potency is 1.09 µM (active).
The result for `CCC(C)(CCN1CCOCC1)N(Cc1cc2ccccc2n(C)c1=O)C(=O)C1CCCCC1` (stereo unspecified) reads 0.0546 µM (active); that for `O=C(CCc1ccccc1)Nc1ncnc2c1C(c1ccccc1)c1c(ccc3ccccc13)O2` (stereo unspecified), 4.34 µM (active).
Under `COc1ccc(C2c3c(ncn(CCCc4ccccc4)c3=N)Oc3ccc4ccccc4c32)cc1OC` (stereo unspecified) stands 27.4 µM (active); under `Fc1ccc(-c2c(P(=S)(c3ccccc3)c3ccccc3)n3ccccc3[n+]2C/C=C/c2ccccc2)cc1`, 0.471 µM (active); under `COc1cccc(C2c3c(ncn(-c4cccc(C)c4)c3=N)Oc3ccc4ccccc4c32)c1` (stereo unspecified), 9.72 µM (active).
Under `N=c1c2c(ncn1-c1ccccc1)Oc1ccc3ccccc3c1C2c1ccc2c(c1)OCO2` (stereo unspecified) stands 3.07 µM (active); under `O=C(NCc1ccccc1)Nc1ncnc2c1C(c1ccccc1)c1c(ccc3ccccc13)O2` (stereo unspecified), 30.7 µM (active).
Consider `COc1ccc(C2c3c(nc(Cc4ccccc4)[nH]c3=O)Oc3ccc4ccccc4c32)cc1OC` (stereo unspecified), for which the Potency result was “inactive”.
In the case of `COc1cccc(C2c3c(ncn(-c4cccc(C#N)c4)c3=N)Oc3ccc4ccccc4c32)c1` (stereo unspecified), the Potency is 13.7 µM (active).
On to `COc1ccc(C2c3ccccc3Oc3ncn(CCN4CCOCC4)c(=N)c32)cc1OC` (stereo unspecified), for which the Potency is 4.87 µM (active).
Under `CC(C)(C)OC(=O)Nc1ncnc2c1C(c1ccccc1)c1c(ccc3ccccc13)O2` (stereo unspecified) stands 10.9 µM (active); under `N=c1c2c(ccn1CCCc1ccccc1)Oc1ccc3ccccc3c1C2c1ccccc1` (stereo unspecified), 2.74 µM (active); under `COc1cccc(C2C(C#N)=C(NC(=O)CCc3ccccc3)Oc3ccc4ccccc4c32)c1` (stereo unspecified), “inactive”.
For the compound `COc1cccc(C2c3c(ncn(-c4ccccc4OC)c3=N)Oc3ccc4ccccc4c32)c1` (stereo unspecified), the Potency is 4.34 µM (active).
For `CCOC(=O)CC(=O)Nc1ncnc2c1C(c1ccccc1)c1c(ccc3ccccc13)O2` (stereo unspecified), the Potency was 3.07 µM (active).
The result for `COc1cccc(C2c3c(ncn(-c4ccc(-c5ccccc5)cc4)c3=N)Oc3ccc4ccccc4c32)c1` (stereo unspecified) reads “inactive”; that for `COc1cccc(C2c3c(ncn(-c4ccccc4Br)c3=N)Oc3ccc4ccccc4c32)c1` (stereo unspecified), 9.72 µM (active); that for `Nc1ncnc2c1C(c1ccccc1)c1c(ccc3ccccc13)O2` (stereo unspecified), 6.88 µM (active).
Under `COc1cccc(C2c3c(ncn(-c4cccnc4)c3=N)Oc3ccc4ccccc4c32)c1` (stereo unspecified) stands 8.67 µM (active).
